# Values without a mark were called inactive. Inconclusive results are not listed. A call without a number means that no potency is given here. Active and inactive are the calls of the source. Unless noted, the call rests on the fitted dose curve; in most records, active means well fitted curve in the direction sought with a large enough effect in the repeat runs; inconclusive means weak or mixed curves; inactive means no such curve, though single readings can be large; an effect the other way counts as inactive or inconclusive.
# Tests used:
# [1] = qHTS assay for small molecule agonists of the p53 signaling pathway (AID 651631; calls by dose curve; further: nearly all actives have a fitted effect of over 15% in size; further: potency means the concentration at half of the fitted maximal effect)
# In short: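 HCT-116 p53RE-bla reporter line, 16 h compound treatment at 37 °C, then fluorescence after 2 h with B/G FRET substrate.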
# [2] = qHTS assay for small molecules that induce genotoxicity in human embryonic kidney cells expressing luciferase-tagged ATAD5 (AID 651632); further: nearly all actives have a fitted effect of over 15% in size
# In short: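 Reporter cells (HEK293T) express luciferase-tagged ATAD5, a protein that accumulates after DNA damage. Treat 16 hr at 37C/5% CO2, add Amplite, wait 30 min at RT, and read luminescence.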
# [3] = qHTS assay for small molecule agonists of the p53 signaling pathway - cell viability (AID 651633; calls by dose curve;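 further: p53RE-bla HCT reporter cells with a stable beta-lactamase p53 reporter; series mostly up to about 83 µM; nearly all actives have a fitted effect of over 30% in size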)
# In short: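 p53RE-bla cells were treated with compound for 16 hours at 37 C. Cytotoxicity was then measured as CellTiter-Glo luminescence after 30 min at room temperature.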
# [4] = qHTS assay for small molecules that induce genotoxicity in human embryonic kidney cells expressing luciferase-tagged ATAD5 - cell viability (AID 651634; calls by dose curve; further: nearly all actives have a fitted effect of over 25% in size)
# In short: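 Seeding of 2,000 HEK293T ATAD5-luciferase cells per well preceded pin-tool compound transfer. Plates sat 15.5 hr at 37C under 5% CO2, then fluorescence was read after 30 min with CellTiter-Fluor.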
# [5] = qHTS assay for small molecule disruptors of the mitochondrial membrane potential - cell viability (AID 720634; calls by dose curve;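 further: human HepG2 liver cancer cells; series mostly up to about 83 µM; nearly all actives have a fitted effect of over 20% in size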)
# In short: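 Measuring cytotoxicity alongside mitochondrial potential, the screen quantified ATP by luminescence in HepG2 cells after 1 hr compound incubation and a 30 min room-temperature CellTiter-Glo step.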
# [6] = qHTS assay to test for compound auto fluorescence at 535 nm (green) in HepG2 cells (AID 720675)
# [7] = qHTS assay to test for compound auto fluorescence at 460 nm (blue) in HEK293 cells (AID 720678)
# In short: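 Blue read-out at excitation 405 nm and emission 460 nm follows overnight compound exposure of HEK293 cells at 37C in 5% CO2. Activity is given as auto fluorescence equivalency to triamterene.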
# [8] = qHTS assay to test for compound auto fluorescence at 590 nm (red) in HEK293 cells (AID 720679)
# In short: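 Red channel, Ex/Em 540/590nm; signal expressed as equivalency to Rose Bengal sodium. HEK293, 2,000 cells/well, 10% dialyzed FBS; 23 nL compound pinned after 4-5 hr attachment; overnight 37C/5% CO2 before reading.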
# [9] = qHTS assay to test for compound auto fluorescence at 535 nm (green) in HEK293 cells (AID 720680)
# [10] = qHTS assay to test for compound auto fluorescence at 460 nm (blue) in HEK293 cell free culture (AID 720681)
# In short: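 Compounds were added to cell-free DMEM with 10% FBS and fluorescence read directly. The blue channel used 405 nm excitation and 460 nm emission, with triamterene as the reference fluorophore.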
# [11] = qHTS assay to test for compound auto fluorescence at 535 nm (green) in HEK293 cell free culture (AID 720682)
# In short: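 Steps: dispense DMEM/10% FBS into empty wells; pin in compound or DMSO; measure fluorescence at 485/535 nm. Values are fluorescein equivalents.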
# [12] = qHTS assay to test for compound auto fluorescence at 590 nm (red) in HEK293 cell free culture (AID 720683)
# In short: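 Cell-free wells of DMEM with 10% FBS received compound, and intrinsic fluorescence was read at excitation/emission 540/590 nm. Values expressed as equivalence to Rose Bengal sodium.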
# [13] = qHTS assay to test for compound auto fluorescence at 590 nm (red) in HepG2 cell free culture (AID 720684)
# In short: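 Compounds are added to culture medium (MEM, 10% FBS) lacking cells, then fluorescence is read at excitation 540 nm, emission 590 nm, with Rose Bengal sodium as the equivalency standard.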
# [14] = qHTS assay to test for compound auto fluorescence at 460 nm (blue) in HepG2 cell free culture (AID 720685)
# In short: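 Compound (23 nL) or DMSO pinned into cell-free MEM with 10% FBS; blue fluorescence read at 405/460 nm excitation/emission, expressed as auto-fluorescence equivalency to triamterene.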
# [15] = qHTS assay to test for compound auto fluorescence at 535 nm (green) in HepG2 cell free culture (AID 720686)
# [16] = qHTS assay to test for compound auto fluorescence at 460 nm (blue) in HepG2 cells (AID 720687)
# In short: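 HepG2 cells in MEM with 10% FBS, attached overnight at 37 C, were exposed to compound or DMSO for 1 hr at 37 C, 5% CO2. Blue fluorescence was read at 405/460 nm, with triamterene as reference fluorophore.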
# [17] = qHTS assay to test for compound auto fluorescence at 590 nm (red) in HepG2 cells (AID 720674)
# In short: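 HepG2 cells, 2,000 per well in MEM with 10% FBS, attached overnight at 37 C, then got 23 nL compound or DMSO. After 1 hr at 37 C, 5% CO2, red fluorescence was read at 540/590 nm against Rose Bengal sodium as reference.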
# [18] = molecular target: Glucocorticoid receptor (Homo sapiens) (UniProt P04150); assay: qHTS assay to identify small molecule agonists of the glucocorticoid receptor (GR) signaling pathway (AID 720691; active means well fitted activation curve with a large enough effect in the signal ratio in the repeat runs, not every such curve was filed as active; the % refers to the signal ratio)
# In short: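 Reporter read-out: fluorescence intensity following 2 h room-temperature LiveBLAzer B/G FRET substrate loading. Prior step: GR-bla HeLa cells held 4 h, then treated 18 h at 37 C.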
# [19] = molecular target: Glucocorticoid receptor (Homo sapiens) (UniProt P04150); assay: qHTS assay to identify small molecule antagonists of the glucocorticoid receptor (GR) signaling pathway (AID 720692; active means well fitted inhibition curve with a large enough effect in the signal ratio in the repeat runs, not every such curve was filed as active; the % refers to the signal ratio)
# In short: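 Dexamethasone (5 nM final) stimulated a stably integrated GRE-beta-lactamase reporter in HeLa cells during 18 h co-incubation with compounds; signal was quantified as fluorescence intensity of B/G FRET substrate after 2 h.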
# [20] = qHTS assay for small molecule disruptors of the mitochondrial membrane potential (AID 720635); further: potency means the concentration at half of the fitted maximal effect
# In short: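 HepG2 cells exposed to compound 1 hr at 37C, then Mito-MPS dye 30 min. Ratio read of aggregate (540/590 nm) versus monomer (490/535 nm) fluorescence.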
# Glucocorticoid receptor (Homo sapiens), sequence (P04150 whole entry, looked up): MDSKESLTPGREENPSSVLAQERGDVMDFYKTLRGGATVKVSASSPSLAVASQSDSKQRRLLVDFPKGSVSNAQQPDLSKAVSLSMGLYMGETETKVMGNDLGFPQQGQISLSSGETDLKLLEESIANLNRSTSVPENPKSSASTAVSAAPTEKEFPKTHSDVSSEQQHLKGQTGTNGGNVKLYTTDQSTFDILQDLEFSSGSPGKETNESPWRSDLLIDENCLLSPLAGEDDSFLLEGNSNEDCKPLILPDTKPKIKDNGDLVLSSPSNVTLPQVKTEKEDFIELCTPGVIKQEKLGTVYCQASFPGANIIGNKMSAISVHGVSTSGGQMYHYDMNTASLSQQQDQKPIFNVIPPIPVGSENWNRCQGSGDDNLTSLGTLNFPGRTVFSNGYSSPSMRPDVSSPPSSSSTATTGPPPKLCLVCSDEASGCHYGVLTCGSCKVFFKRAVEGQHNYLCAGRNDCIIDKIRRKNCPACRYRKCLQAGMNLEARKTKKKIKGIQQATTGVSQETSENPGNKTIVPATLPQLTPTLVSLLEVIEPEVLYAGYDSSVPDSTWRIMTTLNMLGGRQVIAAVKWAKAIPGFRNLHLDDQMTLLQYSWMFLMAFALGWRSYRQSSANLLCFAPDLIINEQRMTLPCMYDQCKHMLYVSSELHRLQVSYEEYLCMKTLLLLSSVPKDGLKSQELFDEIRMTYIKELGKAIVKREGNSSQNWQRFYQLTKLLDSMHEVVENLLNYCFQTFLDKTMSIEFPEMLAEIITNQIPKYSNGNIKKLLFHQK
Structure (SMILES),Potency [1],Potency [2],Potency [3],Potency [4],Potency [5],outcome [6],outcome [7],outcome [8],outcome [9],outcome [10],outcome [11],outcome [12],outcome [13],outcome [14],outcome [15],outcome [16],outcome [17],outcome [18],Potency [19],Potency [20]
CCOc1ccc(C(C)(C)COCc2cccc(Oc3ccccc3)c2)cc1,inactive,inactive,inactive,inactive,inactive,inactive,inactive,inactive,inactive,inactive,inactive,inactive,inactive,inactive,inactive,inactive,,,,
COc1c(C(C)(C)C)cc([N+](=O)[O-])c(C)c1[N+](=O)[O-],inactive,inactive,inactive,inactive,inactive,inactive,inactive,,inactive,inactive,inactive,inactive,inactive,inactive,inactive,inactive,inactive,inactive,inactive,
CC(C)=CCOc1c2occc2cc2ccc(=O)oc12,inactive,inactive,inactive,inactive,inactive,inactive,inactive,,inactive,inactive,inactive,inactive,inactive,inactive,,inactive,,,,inactive
CC(Cl)C(C)Cl (configuration not stated),inactive,inactive,inactive,inactive,inactive,inactive,inactive,inactive,inactive,inactive,inactive,inactive,inactive,inactive,inactive,inactive,inactive,inactive,,
N#Cc1ccc(Cl)cc1,inactive,inactive,inactive,inactive,inactive,inactive,inactive,inactive,inactive,,inactive,inactive,inactive,inactive,,inactive,inactive,inactive,,
CCOS(C)(=O)=O,inactive,inactive,inactive,inactive,inactive,inactive,inactive,inactive,inactive,inactive,inactive,inactive,inactive,inactive,,inactive,inactive,,,
ClCC(Br)CBr (configuration not stated),inactive,inactive,inactive,inactive,inactive,inactive,inactive,inactive,inactive,inactive,inactive,inactive,inactive,inactive,inactive,inactive,,,,
Cc1ccc(N)cc1C,inactive,inactive,inactive,inactive,inactive,inactive,inactive,inactive,inactive,inactive,inactive,inactive,inactive,inactive,inactive,inactive,,,,
Cc1ccccc1C(=O)Nc1cccc(OC(C)C)c1,inactive,inactive,inactive,inactive,,inactive,inactive,inactive,inactive,,inactive,inactive,inactive,inactive,inactive,inactive,inactive,inactive,inactive,30.6 µM (active)
BrCCCCBr,inactive,inactive,inactive,inactive,inactive,inactive,inactive,inactive,inactive,inactive,inactive,inactive,inactive,inactive,inactive,inactive,inactive,inactive,,
C#CCOC(C(=O)OCCN(C)C)(c1ccccc1)c1ccccc1,inactive,inactive,inactive,inactive,inactive,inactive,inactive,inactive,,,inactive,inactive,inactive,inactive,,inactive,inactive,,,
C=CCCl,inactive,inactive,inactive,inactive,inactive,inactive,inactive,inactive,inactive,inactive,inactive,inactive,inactive,inactive,inactive,,inactive,,,
CO/C=C(/C(=O)OC)c1ccccc1COc1cccc(C(F)(F)F)n1,8.63 µM (active),inactive,inactive,inactive,,inactive,inactive,inactive,,inactive,inactive,inactive,inactive,inactive,,inactive,inactive,,,6.85 µM (active)
CCC(COC(=O)c1cc(OC)c(OC)c(OC)c1)(c1ccccc1)N(C)C (configuration not stated),inactive,inactive,inactive,inactive,inactive,inactive,inactive,,inactive,inactive,inactive,inactive,inactive,inactive,inactive,,,inactive,,
N#C/C(N)=C(/N)C#N,inactive,inactive,inactive,inactive,inactive,inactive,inactive,inactive,,inactive,inactive,inactive,inactive,inactive,inactive,,inactive,inactive,,
C[N+](C)(C)CCCl,inactive,inactive,inactive,inactive,inactive,inactive,inactive,inactive,inactive,inactive,inactive,inactive,inactive,inactive,inactive,inactive,inactive,inactive,,
O=C(CBr)OCc1ccccc1,inactive,inactive,inactive,inactive,inactive,inactive,inactive,inactive,inactive,,inactive,inactive,inactive,inactive,inactive,inactive,,,inactive,

# — PubChem BioAssay (Tox21)
